Laboratory results from PubChem BioAssay (NCI).
This is part of a sample that, as a whole, favours compounds with a hit. Of some 83,000 tested, about 20% had one in any assay.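 Single-concentration screen, 48 h exposure, 96-well plates. Endpoint: percent growth. Below 10 = active.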 Calls of active or inactive are those of the source.

The compounds below were run on OVCAR-4 ovarian (assay: NCI-60 one-dose screen, 48 h (100 = growth as untreated, 0 = no growth, -100 = all killed)). Conditions: 10 µM unless noted.

| SMILES | growth |
| --- | --- |
| CCN(CCNc1cc(OC)cc2cccnc12)CCc1ccccc1 | 19.1% (inactive) |
| CCCC/C(=N\N=C(N)N)c1ccc(F)cc1 | 39.7% (inactive) |
| O=S(=O)(c1ccc(N/N=C\c2ccccc2)cc1)c1ccc(N/N=C/c2ccccc2)cc1 | 44.7% (inactive) |
| CCOC(=O)C1=C(C)NC(C)=C(C(=O)OCC)C1c1cc(Br)c(O)c(OC)c1 | 47.4% (inactive) |
| CS(=O)(=O)OCCN(CCOS(C)(=O)=O)c1ccc(/C=N/Nc2ccc([N+](=O)[O-])cc2[N+](=O)[O-])cc1 | 93.1% (inactive) |
| COc1nccnn1 | 101% (inactive) |
| COc1cc(CCNc2nc3cc(N)cc(N)c3nc2-c2ccccc2)cc(OC)c1 | -94.9% (active) |
| O=C1/C(=C/c2ccc(O)cc2)COc2ccc(-c3ccccc3)cc21 | 100% (inactive) |
| Cc1[nH]n(-c2cccc(Cl)c2)c(=O)c1/C=C1\C=Nc2ccc(Br)cc21 | -89.9% (active) |
| Cc1cc2cc3cc(C)c(N)cc3[n+](C)c2cc1N | 10% (inactive) |
| COc1ccc(/C=N/NC(=O)c2cccc3cc[nH]c23)cc1O | 49.6% (inactive) |
| NC(=S)N/N=C(/c1ccccc1)c1ccccc1N | 78.5% (inactive) |
| CCCOc1nc(SCCC)nc2c1cnn2-c1ccccc1 | 99.6% (inactive) |
| COc1ccc(-c2cnnc3c(-c4cccc(C(F)(F)F)c4)cnn23)cc1 | 35.7% (inactive) |
| O=C1Nc2ccccc2/C1=C\c1cccc(/C=C2/C(=O)Nc3ccccc32)n1 | 11.6% (inactive) |

These compounds were tested on SK-OV-3 ovarian in the same assay as above. Conditions: 10 µM unless noted.

| SMILES | growth |
| --- | --- |
| O=c1[nH]c2c(s1)CCCC2CN1CCCCC1 (configuration not stated) | 86.6% (inactive) |
| O=C(N/N=C/c1cccc(O)c1)c1ccccc1Nc1cccc(C(F)(F)F)c1 | 78.4% (inactive) |
| COc1cc2nc(-c3ccc(C#N)cc3)[nH]c(=O)c2cc1OC | 112% (inactive) |
| O=C(Nc1ccccc1)Oc1ccccc1-c1ccccc1 | 80.1% (inactive) |
| O=C1Nc2c(ccc(Cl)c2Cl)/C1=C/c1ccccn1 | 94% (inactive) |
| COc1cc2nnn3c4ncccc4c(N=O)c3c2cc1OC | 104% (inactive) |
| Nc1cc(N)c2cccnc2c1O | 101% (inactive) |
| CC1=NNC(=O)C1CCC(=O)N/N=C(\C)c1ccc2ccccc2c1 (configuration not stated) | 126% (inactive) |
| CCCN=C(N)c1ccc(NC(=O)c2ccc(C(=O)Nc3ccc(C(N)=NCCC)cc3)cc2)cc1 | 95.6% (inactive) |
| O=C1/C(=C\c2cn(Cc3ccccc3)c3ccc(Br)cc23)c2ccccc2N1c1c(Cl)cccc1Cl | 101% (inactive) |
| COc1ccc(-n2cc(-c3cc(OC)c(OC)c(OC)c3)n(C(C)=O)c2=O)cc1 | 94.6% (inactive) |
| O=C(N/N=C/c1ccc(O)c(O)c1)c1sc2ccccc2c1Cl | 75.7% (inactive) |
| Cn1ncc2c(Nc3ccccc3Cl)nc(Cl)nc21 | 104% (inactive) |
| CCN(CCNc1cc(OC)cc2cccnc12)CCc1ccccc1 | 74.6% (inactive) |
| CCCC/C(=N\N=C(N)N)c1ccc(F)cc1 | 13.7% (inactive) |
| O=S(=O)(c1ccc(N/N=C\c2ccccc2)cc1)c1ccc(N/N=C/c2ccccc2)cc1 | 74% (inactive) |
| CCOC(=O)C1=C(C)NC(C)=C(C(=O)OCC)C1c1cc(Br)c(O)c(OC)c1 | 16.9% (inactive) |
| CS(=O)(=O)OCCN(CCOS(C)(=O)=O)c1ccc(/C=N/Nc2ccc([N+](=O)[O-])cc2[N+](=O)[O-])cc1 | 101% (inactive) |
| COc1nccnn1 | 110% (inactive) |
| COc1cc(CCNc2nc3cc(N)cc(N)c3nc2-c2ccccc2)cc(OC)c1 | 82.3% (inactive) |
| O=C1/C(=C/c2ccc(O)cc2)COc2ccc(-c3ccccc3)cc21 | 107% (inactive) |
| Cc1[nH]n(-c2cccc(Cl)c2)c(=O)c1/C=C1\C=Nc2ccc(Br)cc21 | -25% (active) |
| Cc1cc2cc3cc(C)c(N)cc3[n+](C)c2cc1N | 26% (inactive) |
| COc1ccc(/C=N/NC(=O)c2cccc3cc[nH]c23)cc1O | 26.1% (inactive) |
| NC(=S)N/N=C(/c1ccccc1)c1ccccc1N | 108% (inactive) |
| COc1ccc(-c2cnnc3c(-c4cccc(C(F)(F)F)c4)cnn23)cc1 | 15.1% (inactive) |
| O=C1Nc2ccccc2/C1=C\c1cccc(/C=C2/C(=O)Nc3ccccc32)n1 | -88.6% (active) |
